In PubChem BioAssay AID1159580 (chemical genetic matrix, 2015):
Hit rate of the full screen: of about 5,500 compounds, about 2,000 (36%) were called active. About 18% were inconclusive and are not listed. Cut-off read from the data, not from the text of the source: active = normalized growth mostly below about 0.91 (no sharp cut-off); inconclusive = no clear call, values can overlap the other calls; inactive = mostly above about 0.92. This is one part of the list.

Assay: chemical genetic growth profiling, strain panel (AID 1159580);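 note: tested at 20 µM; growth read once vehicle control cultures reached saturation at 30 °C; 1 = growth at the plate median or of vehicle wells; lower values mean less growth of the strain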
Settings: S. cerevisiae deletion strains, growth OD

Measured: normalized growth

NC1(C(=O)O)CCc2cc(C(=O)O)ccc21 (stereo not drawn)
inactive: locus YAL040C, strain CLN3, hits give low values 0.959 | locus YER002W, strain NOP16, hits give low values 0.997 | locus YGR078C, strain PAC10, hits give low values 1.01 | locus YNL128W, strain TEP1, hits give low values 0.997 | locus YNL175C, strain NOP13, hits give low values 0.988 | locus YNL197C, strain WHI3, hits give low values 0.998 | locus YNL224C, strain SQS1, hits give low values 1.01 | locus YOR083W, strain WHI5 (second series), hits give low values 0.993
